# Compound activity from PubChem BioAssay.
# Sm TGR block – qHTS Assay for the Inhibitors of Schistosoma Mansoni Peroxiredoxins; Schistosoma mansoni thioredoxin glutathione reductase (TGR), Q962Y6; purified TGR, DTNB reduction, TNB absorbance 405 nm; Potency, µM (titrated, usually from 114 µM), without a hit: at the highest dose activity change, negative = inhibition, most hits filed as inhibitors; 3% of 360,000 active; AID 485364, 2010; also: % is scaled to controls: 0 for no effect and ±100 for the full control effect; nearly all actives have a fitted effect of over 60% in size
#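 Kinetic colorimetric format: TGR-catalysed, NADPH-driven DTNB reduction monitored via TNB absorbance. Enzyme dispensed at 20 nM; compound exposure 15 min at room temperature before reaction start.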
# SARS PLP yeast – qHTS of Yeast-based Assay for SARS-CoV PLP; S. cerevisiae expressing SARS-CoV PLpro, growth rescue; Potency, µM (highest dose often 32.9 µM), for inactives: top-dose activity, positive = growth rescue, actives largely listed as activators; 0.19% of 330,000 active; AID 485353, 2010; calls by dose curve; also: 0% is about no effect; nearly all actives have a fitted effect of over 55% in size
# Pf growth 96h – Primary qHTS for delayed death inhibitors of the malarial parasite plastid, 96 hour incubation; P. falciparum luciferase reporter growth, 96 h; Potency, µM (highest dose often 28.7 µM), inactives show at the top dose activity change, negative = inhibition, usual class: inhibitors; 6.9% of 320,000 active; also: % is scaled to controls: 0 for no effect and ±100 for the full control effect
#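 Compounds incubated with erythrocytes infected by luciferase-expressing P. falciparum (2% hematocrit, 0.05% parasitemia final) for 96 hours, 37 C in 5% CO2. Growth inhibition scored as decreased luciferase luminescence.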
# Pf growth 48h – Primary qHTS for delayed death inhibitors of the malarial parasite plastid, 48 hour incubation. P. falciparum luciferase growth in erythrocytes, 48 h. Potency, µM (titrated, usually from 28.7 µM), for the others: at the highest dose activity change, negative = inhibition, usual class: inhibitors. 5.9% of 310,000 active. AID 504832, 2011; also: % is scaled to controls: 0 for no effect and ±100 for the full control effect
#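 Here the parasites carry a stable luciferase gene and grow inside erythrocytes in Albumax-based RPMI medium with compound for one erythrocytic cycle. Activity is scored as loss of luminescent signal.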
# The depositor's hits bear a star; ? = inconclusive; nt = no result given; [ ] = dose if it differs, or a comment. Most compounds without a hit are left out; they make up all but 12% or so of the library. Unless noted, calls follow the shape of the dose curve; as a rule, active = well fitted curve in the direction sought with a large enough effect; inconclusive = small, poorly fitted or top-dose-only effect, or another doubt; inactive = no such curve, though single readings can be large; an effect the other way counts as inactive or inconclusive. Potency is read from the fitted curve at half-maximal effect.
SMILES,Sm TGR block,SARS PLP yeast,Pf growth 96h,Pf growth 48h
COc1ccc(NC(=O)c2cccc([N+](=O)[O-])c2)cc1,6%,1%,-33%,271%
CCOc1ccccc1CN1CCN(Cc2ccc(C)o2)C(CCO)C1 (stereo unspecified),-24%,1%,?,-3%
COc1ccc(N(Cc2cc3ccc(C)cc3[nH]c2=O)C(=O)c2ccco2)cc1,?,1%,-29%,2%
Cn1c(=O)cc(SCC(=O)Nc2ccc3c(c2)OCO3)c2ccccc21,-19%,6%,2.9µM*,31%
CCOc1ccc(C)cc1S(=O)(=O)n1cnc2ccccc21,3%,1%,?,9%
CC(C)CN(CCCNC(=O)c1cc(-c2cccs2)nc2ccccc12)CC(C)C,1%,nt,nt,nt
CCOC(=O)C1CCN(C2CC(=O)N(c3ccc(OCC)cc3)C2=O)CC1 (stereo unspecified),50µM*,-91%,-9%,-10%
Cc1cncc(C(=O)O)[n+]1[O-],nt,nt,5%,-7%
C=CCOC(=O)C1=C(C)NC(=O)NC1c1ccc(Cl)cc1 (stereo unspecified),-8%,0%,?,nt
O=C(NNc1ccc(C(F)(F)F)cc1[N+](=O)[O-])c1ccc(NS(=O)(=O)c2ccc(F)cc2)cc1,-4%,-4%,8.3µM*,?
Cc1cccc(C)c1OCC(O)CNC(C)C (stereo unspecified),2%,0%,?,nt
CCOC(=O)C1CCN(C(=O)C2CCN(C3=NS(=O)(=O)C(c4ccc(C)cc4)=C3CC)CC2)CC1,1%,nt,nt,nt
Cc1ccc(C)c(S(=O)(=O)Nc2cc(SCC(=O)O)c(O)c3ccccc23)c1,3.5µM*,-22%,21%,?
COCCCNC(=O)/C(C#N)=C/c1c(N2CCN(c3cccc(Cl)c3)CC2)nc2c(C)cccn2c1=O,5%,-3%,?,?
CCc1cccc(C)c1N=Cc1c(O)c2ccccc2oc1=O,1%,-12%,10%,13µM*
O=C(O)c1ccccc1NS(=O)(=O)c1cccc2cccnc12,1%,-3%,nt,-8%
CCOC(=O)C1=C(C)NC(=O)NC1c1cc(Br)c(O)c(OC)c1 (stereo unspecified),7%,0%,11%,-2%
Cc1cc(Cl)ccc1NC(=O)CSc1nnc(Cc2cccs2)n1Cc1ccco1,20µM*,-1%,nt,?
COc1ccc(NC(=O)c2ccc(Cl)c(S(=O)(=O)NCC3CCCO3)c2)c(OC)c1 (stereo unspecified),5%,6%,12µM*,?
Nc1nc2ccccc2n1Cc1ccc(Cl)c(Cl)c1,1%,-4%,?,10µM*
CN(C)C(=S)SC(=S)N(C)C,nt,nt,3.4µM*,5.4µM*
Cc1ccc2cc(C3C(C#N)=C(N)Oc4c3ccc3cccnc43)c(=O)[nH]c2c1 (stereo unspecified),11µM*,27%,2.6µM*,?
Cc1ccc(NC(=O)c2cnc3sc(N4CCOCC4)nn3c2=O)cc1N(C)C,-3%,nt,nt,nt
CCc1ccc(S(=O)(=O)Nc2cc(SCC(=O)O)c(O)c3ccccc23)cc1,6.3µM*,-6%,?,7.4µM*
O=C(NCc1ccccc1F)C1CCCN(S(=O)(=O)c2ccc(-n3cnnn3)cc2)C1 (stereo unspecified),-8%,2%,-6%,14%
SMILES,Sm TGR block,SARS PLP yeast,Pf growth 96h,Pf growth 48h
O=C(c1cc(-c2ccc(Br)cc2)on1)N1CCc2ccccc2C1,-1%,2%,59%,11%
CN(C(=O)c1ccccc1F)C(c1ccccc1)c1ccccc1,1%,1%,?,?
Cc1cc2nnc(SCC(=O)Nc3ccc(F)c(Cl)c3)n2c2ccccc12,0%,nt,nt,nt
CC(=O)Nc1ccc(S(=O)(=O)NCC(=O)NCCc2ccc(S(N)(=O)=O)cc2)cc1,1%,0%,0.83µM*,-10%
N#Cc1c(SCC(=O)N2CCCCC2)nsc1SCC(=O)N1CCCCC1,-3%,-1%,0%,15µM*
CCOC(=O)/C=C/C(=O)Nc1ccc(S(=O)(=O)Nc2nccs2)cc1,45µM*,0%,71%,?
Cc1cc(/C=C(/C#N)c2nc3ccccc3[nH]2)c(C)n1-c1ccccc1C(=O)O,?,7%,19%,8.3µM*
O=C(N/N=C/c1ccco1)c1cc(-c2ccc(Br)s2)[nH]n1,1%,0%,?,?
O=C(CBr)Nc1c2c(nn1-c1ccccc1)CSC2,35µM*,-6%,15%,10%
COc1ccccc1CNC(=O)Cc1ccc(Br)cc1,16%,9%,16%,?
Cc1cc(NS(=O)(=O)c2ccc(N)cc2)nc(C)n1,nt,nt,2%,-1%
O=C(N/N=C/c1ccco1)c1cc(-c2ccc(Cl)s2)[nH]n1,-1%,-2%,?,9.3µM*
CCCCCCN(C(=O)CCCCCN1C(=O)NC(c2ccc(-c3ccccc3)cc2)C(C(=O)OCc2ccccc2)=C1C)C(C)C(=O)NCCCC (stereo unspecified),-7%,17%,4.7µM*,?
Cc1ccc2nc(Nc3nc(-c4ccccc4)cc(=O)[nH]3)nc(C)c2c1,-24%,3%,?,?
CN(CC(=O)N1CCN(c2ccccn2)CC1)S(=O)(=O)c1cccc2nsnc12,-3%,23%,9.3µM*,-29%
CC(C)(O)C#Cc1ccc(C(=O)N2CCCC(CNS(=O)(=O)c3cccs3)C2)o1 (stereo unspecified),11µM*,-2%,5%,6%
COc1ccc(NC(=S)Nc2cccc([N+](=O)[O-])c2)cc1,20µM*,-6%,78%,15%
COc1ccc(-c2csc(N(CCc3ccc(OC)c(OC)c3)C(=O)COc3ccccc3)n2)cc1,0%,-2%,11%,10µM*
CC1CCCN(C(=O)CN2CCC(c3nc4ccc(Cl)cc4[nH]3)CC2)C1 (stereo unspecified),-8%,1%,?,?
CCCn1cc(SCC(=O)Nc2ccc3c(c2)OCO3)c2ccccc21,8%,-16%,10µM*,?
COc1ccc(NC(=O)CSCC(=O)N2c3ccccc3CCc3ccccc32)cc1,-4%,-19%,?,?
CN1CCN(C2=Nc3cc(Cl)ccc3Nc3ccccc32)CC1,-8%,-1%,?,17µM*
Cc1ccccc1-n1ncc2c(SCC(=O)NCc3cccs3)ncnc21,2%,0%,5.2µM*,-27%
COc1ccc(CCNC(=O)c2cc(C3CC3)nc3c2cnn3C(C)C)cc1,-23%,2%,?,?
CCOc1ccc(CN2C(=O)c3ccccc3Sc3ccc(C(=O)N4CCN(C)CC4)cc32)cc1,7%,nt,nt,nt
CCC(=NCCO)c1c(O)n(C2CCCCC2)c(=O)[nH]c1=O,0%,-4%,21%,22%
CCCc1nc2c(=O)n(C)c(=O)nc-2n(C)n1,?,-5%,-1%,5.2µM*
